# Rows were chosen to be rich in hits. Some 0.52% of all compounds tested hit in one or more screens of this group.
# GAA inh = qHTS Assay for Inhibitors of Human alpha-Glucosidase as a Potential Chaperone Treatment of Pompe Disease; Potency, µM (top dose mostly 76.9 µM), usual class: inhibitors; actives 0.005% (n = 200,000); purified human GAA, 4-MU-alpha-glucoside fluorescence; Lysosomal alpha-glucosidase (Homo sapiens), P10253
#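 Endpoint fluorogenic read: 20 min room-temperature reaction of 4 nM human alpha-glucosidase with 400 uM 4-methylumbelliferyl-alpha-D-pyranoside, pH 5.0, quenched with 1M NaOH/1M glycine pH 10. AC50 from Hill modeling.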
# N370S GC mod = qHTS Assay for Inhibitors and Activators of N370S glucocerebrosidase as a Potential Chaperone Treatment of Gaucher Disease; actives 0.092% (n = 330,000); N370S GC spleen homogenate, 4MU-glucoside fluorescence; Potency, µM (series often up to 59.4 µM), most hits filed as inhibitors; Lysosomal acid glucosylceramidase (Homo sapiens), P04062
# GAA spleen mod = qHTS Assay for Inhibitors and Activators of Human alpha-Glucosidase From Spleen Homogenate; Lysosomal alpha-glucosidase (Homo sapiens), P10253; human spleen homogenate, 4-MU-alpha-glucoside fluorescence; Potency, µM (series often up to 79.9 µM), actives largely listed as inhibitors; actives 0.006% (n = 240,000); AID 2112, 2009
#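 Human spleen homogenate (1 ug) incubated with compounds and 1 mM 4-methylumbelliferyl-alpha-D-glucopyranoside in pH 5.0 citrate/phosphate buffer, 37 C, 40 min. Stopped at pH 10; 4-MU fluorescence (Ex 365/Em 440 nm); AC50 by Hill fit.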
# LMNA splice mod = qHTS Assay for Modulators of Lamin A Splicing. HeLa LMNA splicing GFP/RFP minigene ratio, 48 h. Potency, µM (doses to about 46.1 µM), usual class: inhibitors. actives 0.01% (n = 200,000); active means well fitted inhibition curve with a large enough effect in the signal ratio, with a control signal flat, not every such curve was filed as active; inconclusive means small, poorly fitted or top-dose-only effect, or effect the other way, or a change in a side signal; the % refers to the signal ratio
#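 S3 HeLa cells stably expressing lamin A-EGFP splicing minigene plus DsRed2, 600 cells/well, 48 h compound exposure at 37C. Laser-scanning cytometry; analysed as GFP (500-530 nm)/RFP (575-640 nm) total intensity ratio; 0.5% DMSO vehicle.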
# KinaseGlo FLuc = Counterscreen for Luciferase (Kinase-Glo TM) Inhibition; Potency, µM (highest dose often 38.3 µM), hits mostly inhibitors; Kinase-Glo luciferase, ATP luminescence, 8 min; actives 0.28% (n = 200,000); further: nearly all actives have a fitted effect of over 60% in size
#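 Substrate mix (final 50 mM imidazole pH 7.2, 50 mM KCl, 7 mM MgCl2, 10 uM ATP, 0.01% Tween 20, 0.05% BSA) plus pin-tool compound, then Kinase-Glo detection mix; 8 min ambient, luminescence read.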
# GAA glycogen = qHTS Assay for Inhibitors and Activators of Human alpha-Glucosidase Cleavage of Glycogen; recombinant GAA, glycogen substrate, Amplex Red glucose oxidase fluorescence; Potency, µM (top dose mostly 76.4 µM), hits mostly inhibitors; actives 0.38% (n = 300,000); Lysosomal alpha-glucosidase (Homo sapiens), P10253; AID 2100, 2009;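 further: the screen sought inhibitors and activators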
#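 Recombinant enzyme (4 nM final) with compounds titrated up to 77 uM and bovine liver glycogen (30 ug) in citrate pH 5.0, 0.01% Tween-20, 37 C 40 min. Released glucose detected by Amplex Red/glucose oxidase (Ex 573/Em 610); AC50 from Hill fits.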
# Hits are given with their value; . = inactive; ? = inconclusive; / = no result shown; [ ] = dose if it differs, or a comment. Unless noted, the call rests on the fitted dose curve; in most records, active means well fitted curve in the direction sought with a large enough effect; inconclusive means small, poorly fitted or top-dose-only effect, or another doubt; inactive means no such curve, though single readings can be large; an effect the other way counts as inactive or inconclusive.
SMILES,GAA inh,N370S GC mod,GAA spleen mod,LMNA splice mod,KinaseGlo FLuc,GAA glycogen
COC(=O)[C@@H]1C[C@H]2CC[C@H](O)C[C@H]2N1Cc1ccc(N2CCOCC2)cc1,/,.,.,/,.,/
O=C(c1ccccc1)N1CCc2cc(CNS(=O)(=O)c3ccccc3Cl)ccc21,/,/,/,.,/,/
Cc1ccc(S(=O)(=O)NNc2ccccc2)cc1,.,/,.,.[0.0737 µM],.,?
CC(C)OCCCn1c(=O)c2ccccc2n2c(CCC(=O)N3CCN(c4ccccn4)CC3)nnc12,/,20µM,/,/,/,.
O=C(/C=C/c1ccc(O)cc1)c1cccs1,/,.,?,/,5.62µM,/
COc1ccc(CNc2nc(-c3c(C)noc3C)nc3ccccc23)c(OC)c1,/,?,.,.,/,/
O=C(Nc1ccc(F)cc1)c1oc2ccccc2c1NC(=O)C12CC3CC(CC(C3)C1)C2,/,/,/,/,/,.
CCCc1ccc2oc(C(=O)NCCN3CCCC(O)C3)c(C)c2c1 (stereo unspecified),/,15.8µM,/,/,/,/
OC1OC[C@H](O)[C@@H](O)[C@H]1O (stereo partly specified),/,.,.,/,/,/
Cn1cnnc1SCC(=O)Nc1ccc(C#N)cc1,/,/,/,/,/,.
COc1cccc(C(=O)Nc2ccc3nc(N4CCOCC4)cc(C)c3c2)c1,.,10µM,.,?,.,.
CCOc1ccc(-c2ccc(SCC(=O)Nc3nnc(CC)s3)nn2)cc1,.,.,.,?,.,.
Cc1nn(C(=O)c2cccc([N+](=O)[O-])c2C)c(C)c1S(=O)(=O)N1CCCCCC1,/,/,/,.,/,/
O=c1c(-c2ccc(Cl)cc2)nc2cnc(N3CCOCC3)nc2n1C[C@H]1CCCO1,/,.,.,.,/,/
CCOc1ccc(-c2ccc(SC)nn2)cc1,.,.,/,/,3.16µM,.
Cc1ccc(CNC(=O)CCc2c(C)nn(-c3ccc(N4CCCCC4)nn3)c2C)cc1,/,/,/,.,/,/
Nc1ncnc2c1ncn2[C@@H]1O[C@H](C(=O)NC2CC2)[C@@H](O)[C@H]1O,/,.,.,/,/,/
CC(=O)C1=C(c2ccccc2)NC(=S)NC1c1ccc(O)c(O)c1 (stereo unspecified),.,.,.,.,.,3.16µM
Cc1c(C(=O)NCCN2CCOCC2)oc2ccc(S(=O)(=O)N3CCCCCC3)cc12,?,15.8µM,.,.,.,.
Cc1c(Nc2c3c(c(C#N)c4nc5ccccc5n24)CCC3)c(=O)n(-c2ccccc2)n1C,.,.,.,.,.,7.03µM
CCNC(=S)Nc1ccc(N2CCCCC2)cc1,.,.,.,?,.,?
COc1ccc2nc(-c3cccc(N)c3)[nH]c2c1,.,.,.,.,12.6µM,.
COc1ccc(O)c(-c2cc(-c3ccc(F)cc3)n[nH]2)c1,/,.,/,/,/,.
CN1/C(=C\C(=O)COC(=O)c2ccc(O)c(O)c2)C(C)(C)c2ccccc21,.,.,.,.,.,10µM
CCC(=O)OCC(=O)[C@@]1(OC(=O)CC)[C@@H](C)C[C@@H]2[C@H]3CCC4=CC(=O)C=C[C@]4(C)[C@@]3(F)[C@@H](O)C[C@@]21C,/,.,.,/,.,/
SMILES,GAA inh,N370S GC mod,GAA spleen mod,LMNA splice mod,KinaseGlo FLuc,GAA glycogen
CC1CCC(=NNc2ccc(C(F)(F)F)cc2[N+](=O)[O-])CC1 (stereo unspecified),.,.,.,.,.,.
CCNC(=S)N/N=C/c1sc(N2CCCCC2)nc1-c1cccs1,.,.,.,.,11.2µM,.
CCCCOC(=O)c1ccc(NS(=O)(=O)c2c(C)nc3scc(C)n3c2=O)cc1,/,/,/,/,/,.
O=C(NNc1nc2ccccc2nc1C(F)(F)F)c1ccccc1,.,.,.,.,.,11.2µM
COc1cccc(-c2nc(-c3ccccn3)no2)c1,.,.,.,.,7.94µM,.
Cc1cc(Nc2ccccc2)n(CCOC(=O)COc2ccccc2)n1,?,.,.,.,.,31.6µM
c1ccc(-c2noc(-c3ccc4c(c3)OCO4)n2)nc1,.,.,.,.,2.82µM,.
O=C(/C=C/c1ccc(OCc2ccccc2)cc1)c1cccs1,/,.,.,/,.,/
COCCCn1c(SCc2cccc(Cl)c2)nc2c(sc3ccccc32)c1=O,/,/,/,.,/,/
C=CC[n+]1c(-c2ccc(OC)c(OC)c2)csc1NNC(=O)Nc1ccccc1,.,.,.,.,.,31.6µM
O=C(CN1C(=O)c2ccccc2C1=O)[C@@H](O)CN1C(=O)c2ccccc2C1=O,/,/,/,/,.[7.66 µM],/
CC1CCC/C(=N/Nc2ccc([N+](=O)[O-])cc2[N+](=O)[O-])C1 (stereo unspecified),.,.,.,.,.,15.7µM
COc1ccc(NCc2ccc([N+](=O)[O-])s2)c(OC)c1,.,.,.,.,.,9.92µM
COc1cc(/C=C2\Oc3cc(O)ccc3C2=O)ccc1O,/,.,.,/,/,?
Cc1ccc(CNC(=O)C2CCN(C(=O)c3cnn(-c4ccccc4)c3-n3cccc3)CC2)cc1,/,/,/,/,/,.
CCOc1ccc(C2c3c(oc4ccccc4c3=O)C(=O)N2Cc2ccc3c(c2)OCO3)cc1 (stereo unspecified),/,/,/,/,/,.
C#CCCCCCCCCCCCC(O)CC(O)COC(C)=O (stereo unspecified),/,.,.,/,.,/
CC(=O)c1ccc(N2CCOCC2)cc1O,/,.,.,/,/,/
Cc1ccc(S(=O)(=O)NNc2nc3ccccc3nc2C(F)(F)F)cc1,.,.,.,.,.,28.2µM
O=C(/C=C/c1ccc(O)cc1)c1ccccc1O,/,?,.,/,4.47µM,/
O=C1/C(=C/c2ccc(O)c(O)c2)Oc2cc(O)ccc21,/,.,.,/,/,22.4µM
CCOc1ccc(C2NC(=O)c3c(COC)cc(C)nc3N2Cc2ccccc2)cc1OC (stereo unspecified),/,/,/,/,/,.
c1ccc(-c2noc(-c3cccnc3)n2)nc1,.,.,.,.,?,.
CC(=O)c1ccc2c3c(ccc(O)c13)CC2,.,.,.,.,.,31.4µM
C[N+]1(C)C[C@@H](O)C[C@@H]1C(=O)[O-],/,.,.,?,.,/
O=C(Nc1ccc(Cl)c(C(F)(F)F)c1)C(Cc1ccccc1)NS(=O)(=O)c1ccc(Br)s1 (stereo unspecified),/,/,/,/,/,.
COc1ccc(-c2cc(-c3cc(OC)ccc3O)[nH]n2)cc1,.,.,.,?,.,19.8µM
c1ccc(-c2noc(-c3ccc4ccccc4c3)n2)nc1,.,.,.,?,10µM,.
COc1ccc2nc(-c3ccc(N)cc3)[nH]c2c1,.,.,.,?,10µM,.
Cc1nc2cnc(Oc3ccccc3)nc2n(C)c1=O,/,.,.,.,/,/
